Data on 20 compounds can be found in PubChem BioAssay (NCI).

“And” between values parts separate entries of the source, which are not always exact repeats. Equal entries are not always repeated. The panel holds about 83,000 compounds, 20% with a hit somewhere; the sample as a whole holds those more often.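 Activity criterion: percent growth below 10, measured after cells in 96-well plates were exposed to a single compound concentration for 48 hours.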 The source made the active and inactive calls.

This assay deals with MCF7 breast. Nature of the assay: NCI-60 one-dose screen, 48 h (100 = growth as untreated, 0 = no growth, -100 = all killed). The conditions noted are these: 10 µM unless noted.
Take `CCCCC1C(=O)N(c2ccc(S(=O)(=O)Nc3ccccn3)cc2)N(c2ccc(O)c(C(=O)O)c2)C1=O` (stereo not given): the growth was 121% [100 µM] (inactive) and 87.3% [100 µM] (inactive).
With `CC1(C)S[C@H](CN)N[C@H]1C(=O)OC(c1ccccc1)c1ccccc1`, the growth is -8.91% [100 µM] (active) and -100% [100 µM] (active).
As for `Cc1ccc(F)cc1NC(=O)O/N=C(\Cl)C(C)C`, the figure is 72.4% [100 µM] (inactive) and 46.2% [100 µM] (inactive); as for `CC(C)=CC(O)C/C(C)=C/CC/C(C)=C/CCC1(C)C(CCCO)/C(=C(/C)C=O)CCC1(C)O` (stereo not given), -22.6% [100 µM] (active) and -6.67% [100 µM] (active); as for `COc1ccccc1-c1n[nH]c(-c2ccccc2O)n1`, 61.5% [100 µM] (inactive) and 21.6% [100 µM] (inactive).
`C=C1C2CCC3C4(C)CCCC(C)(C(=O)O)C4CCC3(C2)C1OC(=O)/C(C)=C/C` (stereo not given): the growth is 1.75% [100 µM] (active) and 65.7% [100 µM] (inactive).
On to `C=C1CC2(C)CCC(OC(=O)C3(C)OC3C)C(C)(OC(C)=O)C2CC1=C(C)C` (stereo not given), for which the growth is 67% [100 µM] (inactive) and 8.58% [100 µM] (active).
For `O=C1CC(c2ccccc2)NCCCCN2CC(CN1)C(C(O)c1ccccc1)C2=O` (stereo not given), the growth was 97.3% [100 µM] (inactive) and 76% [100 µM] (inactive).
With `COc1cc(C)c2c(c1C=O)Oc1c(c(C)c(O)c3c1C(O)OC3=O)OC2=O` (stereo not given), the growth is 1.49% [100 µM] (active) and 87.3% [100 µM] (inactive).
In the case of `COc1cc([C@H]2OC[C@@H]3C(c4cc(OC)c5c(c4)OCO5)OC[C@H]23)cc(OC)c1OC` (stereo not given in full), the growth was 67.2% [100 µM] (inactive) and 7.31% [100 µM] (active).
As for `C=C1C(=O)O[C@@H]2C[C@@]3(C)CC(=O)C=C(C)[C@@H]3C[C@H]12`, the figure is -74.2% [100 µM] (active) and -78.3% [100 µM] (active); as for `CCCCCCCCCC(O)CC(=O)c1c(O)cccc1O` (stereo not given), -63.9% [100 µM] (active) and -46.7% [100 µM] (active); as for `CN(C)c1ccc(/C=N/n2c(-c3ccccc3)nc3ccccc3c2=O)cc1`, 40.4% [100 µM] (inactive) and 21.1% [100 µM] (inactive).
In the case of `O=C(Nc1cccc(NC(=O)C(=O)C2CCC3=C(Sc4ccccc4N3)C2=O)n1)C(=O)C1CCC2=C(Sc3ccccc3N2)C1=O` (stereo not given) it was 51.4% [100 µM] (inactive) and 4.4% [100 µM] (active); in that of `CCO/C=N\C1=C(C#N)SC2=N/C(=C\c3ccc(OC)cc3)C(=O)N21`, 59.2% [100 µM] (inactive) and 48.6% [100 µM] (inactive).
Turning to `C=CC1=C(C)C2=NC1=CC1=NC(=C(CC)/C1=C\O)C=C1N=C3C(=C1C)C(=O)[C@H](C(=O)OC)C3=C1NC(=C2)[C@@H](C)[C@@H]1CCC(=O)O`, the growth is 16.5% [100 µM] (inactive) and 5.87% [100 µM] (active).
Take `CO/C(N)=C(\C#N)N=Cc1ccc2ccccc2c1`: the growth is 8.6% [100 µM] (active) and 1.15% [100 µM] (active).
Consider `O=C1C=CC=C/C1=C1\N=C(c2ccccc2OCC(=O)c2ccc(Br)cc2)SS1`, for which the growth is 77.7% [100 µM] (inactive) and 77% [100 µM] (inactive).
Take `CCCCCCCCCCCCC/C=C/[C@H]1[C@@H](C(=O)OC)N1S(=O)c1ccc(C)cc1` (stereo not given in full): the growth is 53.6% [100 µM] (inactive) and 36.2% [100 µM] (inactive).
For `Clc1ccc(C2NN=C3c4ccccc4OCC32)cc1` (stereo not given), the growth was -15.5% [100 µM] (active) and -82.5% [100 µM] (active).
